# Hit rate of the full screen: of about 290,000 compounds, about 2,600 (0.9%) were called active. Many of the other results were omitted from the sample, so actives are more common in it than they were. Unmarked numbers belong to inactive results.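 The calls were made as follows: active = inhibition above the mean of all tested compounds plus 3 SD, cutoff set per screening run (cut at about 7.5% in these data); inactive = the rest.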
# System: VIM-2 metallo-beta-lactamase (Pseudomonas aeruginosa)
# Test: inhibition of VIM-2 nitrocefin hydrolysis – biochemical, epi-absorbance readout, Pseudomonas aeruginosa enzyme, primary screen (AID 1527);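 also: red hydrolysis product quenches plate fluorescence so inhibitors raise well fluorescence; 0% = enzyme with DMSO and 100% = DMSO without enzyme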
# Details: purified VIM-2, nitrocefin hydrolysis, epi-absorbance fluorescence; at 5.6 µM; active compounds read high
row,SMILES,inhibition
1,O=C(NCCN1CCOCC1)c1cc(-c2cccs2)nc2ccccc12,-0.14%
2,CN(Cc1ccccn1)Cc1nc(-c2ccc(Cl)cc2)no1,-2.91%
3,Cc1ccc2[nH]c(=O)c(CC(=O)O)c(-c3ccccc3)c2c1,-3.01%
4,Cc1ccc2cc(/C=N/Nc3ccc(C(=O)O)cc3)c(Cl)nc2c1,1.26%
5,COc1ccc(Br)cc1CN1CCN(C(=O)c2cccc(OC)c2OC)CC1,-0.04%
6,Brc1cc(/C=N/n2cnnc2)oc1Br,-2.87%
7,CC(=O)c1cccc(NC(=O)C2CCCN(S(=O)(=O)c3cccc4nonc34)C2)c1 (configuration not stated),-0.2%
8,CC(=O)c1ccc2c(ccc3ccccc32)c1,-0.35%
9,COc1cc(/C=C2\CCCc3c2nc2ccccc2c3C(=O)O)cc(Cl)c1O,2.46%
10,Cc1cc2c(cc1C)[n+](C)cn2CC(O)COCC1CC=CCC1 (configuration not stated),-3.17%
11,O=C(N/N=C/c1ccc(Cl)c(Cl)c1)c1ccc2nc[nH]c2c1,-1.16%
12,CC(C)n1c(COc2ccccc2)nc2ccccc21,-2.15%
13,CCn1cc(CN2CCC(C(=O)Nc3cccc(-c4cccc(Cl)c4)c3)CC2)c(C)n1,-1.75%
14,CCOC(=O)CSc1nc2ccc(C)cc2n2cnnc12,9.79% (active)
15,CC(NC(=O)C1CCCN(S(=O)(=O)c2ccc(-n3cnnn3)cc2)C1)c1ccc(F)cc1 (configuration not stated),1.19%
16,Cc1ccc(NS(=O)(=O)c2cn(C)c(=O)n(C)c2=O)c(C)c1,-0.4%
17,CCn1c(SCC(=O)Nc2ccc3c(c2)OCCO3)nnc1C(C)C,-1.97%
18,COC(=O)N/N=C/c1ccc(-c2ccc(Cl)c(Cl)c2)o1,-1.8%
19,Cc1cc(C)n2nc(C(=O)NC(C)(C)C)nc2n1,-3.78%
20,COc1ccc(CN2CC(C(=O)NC3CCCCC3)CC2=O)cc1 (configuration not stated),0.64%
21,Cc1ccc2c(=O)cc(C(=O)NCCc3ccc(S(N)(=O)=O)cc3)oc2c1C,5.69%
22,Cc1ccc(S(=O)(=O)N(CC(=O)NCCSC2CCCCC2)c2ccccc2F)cc1,-2.1%
23,NC(=O)c1cc2ccccc2o/c1=N/NC(=O)c1cccc(F)c1,-3.88%

row,SMILES,inhibition
1,CCOC(=O)C1(c2ccccc2)NC(c2ccc(N(C)C)cc2)C2C(=O)N(C)C(=O)C21 (configuration not stated),-1.25%
2,CCN(CC)CCN1C(=O)C2C(C(=O)Nc3ccc(Br)cc3)C3C=CC2(O3)C1C(=O)NC1CCCCC1 (configuration not stated),-0.9%
3,N#Cc1cc([N+](=O)[O-])ccc1NCC1CCCO1 (configuration not stated),-4.39%
4,O=c1oc2c(CN3CCCCC3)c(O)ccc2c2c1CCCCC2,-1.98%
5,N#Cc1ccc(/C=C2\CCn3c2nc2cc(C(=O)O)ccc2c3=O)cc1,3.37%
6,CCOc1cc(/C=C2\SC(N3CCCCC3)=NC2=O)ccc1O,14.9% (active)
7,COc1ccc(/C=N/N(C)C2=NS(=O)(=O)c3ccccc32)cc1OC,18.5% (active)
8,Cc1cccc(N(C)C(=O)c2cc3c(=O)[nH]c4ccc(C)cc4c3s2)c1,-1.79%
9,Cc1nn(C)cc1N1C(=O)c2cccc3c(N)ccc(c23)C1=O,21.7% (active)
10,CCOc1cc(/C=C2\SC(N3CCCC(C)C3)=NC2=O)ccc1O (configuration not stated),14.7% (active)
11,CCN1CCN(C(=O)Cn2nc(C)n3c(cc4c(OC)cccc43)c2=O)CC1,28.3% (active)
12,Cc1c(OC(C)C(=O)NCC2CCC(C(=O)O)CC2)ccc2c1oc(=O)c1ccccc12 (configuration not stated),10.8% (active)
13,Cc1ccc(S(=O)(=O)c2nc(-c3cccs3)oc2NCc2cccnc2)cc1,-1.14%
14,O=c1oc2ccccc2c(NC2CCCCC2)c1NS(=O)(=O)c1ccc(Cl)cc1,-2.68%
15,Clc1cc(-c2ccc(/C=N/n3cnnc3)o2)ccc1Br,14.1% (active)
16,CCCCNC(=O)c1ccccc1NC(=O)C1=C(C)OCCS1,-1.59%
17,O=C1C2C3C=CC(C4CC34)C2C(=O)N1/N=C/c1ccc(-c2ccccc2[N+](=O)[O-])o1 (configuration not stated),-0.54%
18,CCn1c(C(O)c2cc(OC)ccc2OC)nc2ccccc21 (configuration not stated),-0.51%
19,Cc1cc(N2CCN(c3ccccc3)CC2)nc(N2CCOCC2)n1,-1.05%
20,Cc1nn(C)c(Oc2ccccc2)c1CCNS(=O)(=O)c1ccc(F)cc1,-2.13%
21,O=C1N=C(N2CCc3ccccc3C2)S/C1=C\c1ccc(O)cc1,0.39%
22,CC1(C)Cc2c(sc(NC(=O)C(=O)NCC3CCCO3)c2C(=O)O)CO1 (configuration not stated),-1.53%
23,CCn1cc(C(=O)NCCO)c(=O)c2cc(F)c(N3CCN(C)CC3)cc21,1.17%

row,SMILES,inhibition
1,CCCCNC(=S)NNC(=O)c1cc(C)on1,9.24% (active)
2,Cc1ccccc1-n1nc(C)c2cc(C(=O)NC3CC3)sc21,-1.43%
3,O=C(NCC(=O)N1CCN(c2ncc(C(F)(F)F)cc2Cl)CC1)c1ccc(Br)o1,0.82%
4,CCC(NC(=O)c1cc(COc2ccc(F)c(F)c2)on1)c1ccncc1 (configuration not stated),1.14%
5,COc1cc(/C=C2\SC(=O)NC2=O)ccc1OCc1ccc(Cl)nc1,-1.77%
6,Cc1cc(OCC(=O)Nc2c(C)n(C)n(-c3ccccc3)c2=O)ccc1[N+](=O)[O-],-4.47%
7,CN1CCN(c2ccc(NC(=O)c3ccc4c(c3)[nH]c(=O)n4Cc3ccc(F)cc3)cc2)CC1,17.6% (active)
8,Cc1ccc2nc(Nc3ccccc3)cc(C)c2c1,0.49%
9,CN1C(=O)c2cccc3c(N)ccc(c23)C1=O,50.1% (active)
10,COc1cc(/C=C2/SC(=S)N(Cc3ccccc3)C2=O)cc(OC)c1O,7.8% (active)
11,Cc1cc2occ(CC(=O)NNC(=O)c3ccccc3F)c2cc1C,-1.98%
12,CCCNC(=O)CCc1c(C)nc2c(c(C)nn2-c2ccccc2)c1C,-3.85%
13,CCc1cc(C(N)=O)c(NC(=O)c2ccc(OC)cc2)s1,-2.73%
14,COc1ccc(-c2nn(C)c(=O)c3ccccc23)cc1NC(=O)COc1ccccc1,3.19%
15,CCn1c(SCc2cccc(C(=O)O)c2)nnc1-c1ccc(Cl)cc1,-1.15%
16,Cc1cc(N/N=C\c2ccc(Br)cc2)nc(-n2nc(C)cc2C)n1,-1.15%
17,CCc1ccc(N(CC(=O)NCc2cccnc2)S(=O)(=O)c2ccccc2)cc1,-2.09%
18,Cn1c(-c2sc3cc(C(F)(F)F)cnc3c2-c2ccccc2)n[nH]c1=S,-7.11%
19,Cc1ccc(N(CC(=O)NCC2CCCO2)C(=O)CNS(=O)(=O)c2ccc(Cl)cc2)cc1 (configuration not stated),-3.97%
20,O=[N+]([O-])c1ccccc1/C=C/CN1CCCC(CO)C1 (configuration not stated),-0.68%
21,CCCc1cc(=O)oc2cc(OCC(=O)Nc3ccc(CN4CCOCC4)cc3)c(Cl)cc12,0.28%
22,C/C(=N\NC(=O)C1(C)CC1(Br)Br)c1ccc(C)cc1C (configuration not stated),-0.97%
23,CNC[C@H](CC1CCCCC1)NC[C@H](NCCC1CCCC1)[C@H](C)O,2.09%

row,SMILES,inhibition
1,CC(C)c1cc(NCc2ccccn2)n2c(nc3ccccc32)c1C#N,3.25%
2,CCOC(=O)N1CCN(C(=O)C2CCN(c3ncnc4c3sc3cccc(F)c34)CC2)CC1,17.8% (active)
3,CCNC(=O)c1c(O)c2cccc3c2n(c1=O)CC3,1.77%
4,C[C@H](NC(=O)[C@@H]1Cc2ccccc2CN1C(=O)OC(C)(C)C)C(=O)NC1CCCC1,-2.43%
5,COc1ccc(-c2nn(C)c(=O)c3ccccc23)cc1CNC(=O)C1CCCCC1,8.72% (active)
6,Cc1cc(C)c2c(n1)nn1c(-n3ccnc3)cc(C)nc21,5.51%
7,CN1C(=O)/C(=C\c2cc(Br)cs2)c2ccccc21,0.8%
8,COCCCn1c(SCC(=O)NC2CCCC2)nnc1-c1ccccc1,-3.05%
9,COc1ccc(Cl)cc1C(=O)NNC(=O)c1nc2nc(C)cc(C)n2n1,10.3% (active)
10,COc1ccc(CCNC(=O)CCn2c(=O)c3ccccc3n(CC(=O)NCC3CCCO3)c2=O)cc1OC (configuration not stated),-1.51%
11,CN1CCN(c2ccc(NC(=O)COc3ccc(Cl)cc3Cl)cc2)CC1,11.7% (active)
12,Cc1nc(N)nc(SCc2ccc([N+](=O)[O-])cc2)c1N,-0.52%
13,CCCc1ccc(OCC(=O)NNC(=S)NC(=O)c2ccco2)cc1,-2.04%
14,Cc1cccc2c(=O)n3c(nc12)CCCCC3,-3.47%
15,CCc1nc2oc3ccccc3c(=O)c2c(=O)n1Cc1ccc(OC)cc1,-2.13%
16,CN1CCN(c2ccc(NC(=O)c3ccccc3)cc2)CC1,5.59%
17,Cc1cc(=O)oc2c(C)c(OCC(=O)NCCN3CCOCC3)ccc12,5.03%
18,COc1ccc(C(=O)N/N=c2\oc3ccccc3cc2C(N)=O)cc1,-2.23%
19,CN(C)CCNc1ccc(-c2n[nH]c(=O)c3ccccc23)cc1[N+](=O)[O-],78.8% (active)
20,CCc1cc(=O)oc2cc(C)cc(OC(C)C(=O)O)c12 (configuration not stated),-2.35%
21,CCc1nc(Nc2ccc(NC(C)=O)cc2)c2oc3ccccc3c2n1,9.84% (active)
22,CC1=NN(c2ccc(Cl)c(C(=O)O)c2)C(=O)/C1=C/c1ccc(-c2ccccc2[N+](=O)[O-])o1,-1.65%
23,CCN(CC)CCOc1ccc2c(c1)C(=NNC(=O)c1ccccn1)c1cc(OCCN(CC)CC)ccc1-2,29.9% (active)

# From PubChem BioAssay AID1527 (The Scripps Research Institute Molecular Screening Center, 2009)
